Rows were chosen to be rich in hits. Some 11% of all compounds tested hit in one or more screens of this group.
USP17 block: human USP17-like deubiquitinase inhibition; inhibition, % at 50 µM; A8MUK1; 47,000 compounds, 6.5% hits; purified USP17, Ub-rhodamine cleavage fluorescence, 3 h
USP28 block: human USP28 deubiquitinase inhibition. purified USP28, Ub-rhodamine cleavage fluorescence, 30 min. inhibition, % at 25 µM. Q96RU2. 47,000 compounds, 3% hits
USP30 inh: inhibitors of human USP30 deubiquitinase; Q70CQ3; purified USP30, Ub-rhodamine cleavage fluorescence; inhibition, % at 25 µM; 47,000 compounds, 5.3% hits; AID 1645860
Target sequence (Q70CQ3 whole entry, looked up): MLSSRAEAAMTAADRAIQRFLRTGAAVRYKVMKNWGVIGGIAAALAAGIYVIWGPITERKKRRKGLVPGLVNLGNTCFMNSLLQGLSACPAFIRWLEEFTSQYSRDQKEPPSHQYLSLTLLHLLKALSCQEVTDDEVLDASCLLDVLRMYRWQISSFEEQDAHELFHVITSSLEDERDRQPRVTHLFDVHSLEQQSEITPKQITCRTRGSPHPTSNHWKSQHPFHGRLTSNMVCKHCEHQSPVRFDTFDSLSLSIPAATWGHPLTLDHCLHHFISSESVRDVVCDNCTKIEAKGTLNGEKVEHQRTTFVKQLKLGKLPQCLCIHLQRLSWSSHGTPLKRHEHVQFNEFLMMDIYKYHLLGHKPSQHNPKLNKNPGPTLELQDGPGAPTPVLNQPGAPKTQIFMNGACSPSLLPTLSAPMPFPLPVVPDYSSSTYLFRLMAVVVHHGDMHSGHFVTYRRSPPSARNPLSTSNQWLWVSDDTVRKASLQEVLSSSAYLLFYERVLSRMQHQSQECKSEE
OTUD3 inh: human OTUD3 deubiquitinase inhibition | AID 1645858 | Q5T2D3 | 47,000 compounds, 0.7% hits | inhibition, % at 25 µM | purified OTUD3, Ub-rhodamine fluorescence, 2 h
* marks the source's active call; other numbers are inactive results; . = no result given. Rule as the data show it: active = inhibition above about 30%; inactive = the rest.

SMILES	USP17 block	USP28 block	USP30 inh	OTUD3 inh
COc1ccccc1NC(=O)NC1CCN(c2ccc(F)cc2)C1=O (centres undefined)	8	0	-39	8
O=C(Nc1cccc(F)c1)C1CCCN(S(=O)(=O)N2CCCCCC2)C1 (centres undefined)	53*	10	26	18
Cc1ccc(-c2nc3c(c(=O)c4ccccc4n3C)c(=O)n2-c2ccc(F)cc2)cc1	43*	-2	7	-5
CCCC(=O)Nc1ccc(SCc2nnc(-c3ccccc3)o2)cc1	1	66*	-3	-2
COC(=O)c1ccccc1NC(=O)C1CCCN(c2nnc(-n3cccc3)s2)C1 (centres undefined)	.	18	36*	28
Cc1ccc(NC(=O)c2nc(C3CCC3)oc2C)c(F)c1	3	4	11	13
O=C(Nc1cccc2ccccc12)C1CCCN(S(=O)(=O)Cc2ccccc2)C1 (centres undefined)	73*	7	23	7
COc1ccc2c(CCNC(=O)CSc3nnnn3-c3cccc(Cl)c3)c[nH]c2c1	-1	-4	-81	-8
Cc1ccc(-c2cc(=O)n(CC(=O)Nc3ccc(C(C)C)cc3)cn2)cc1	38*	-9	48*	9
O=S(=O)(NCCc1ccccn1)c1cccc2nsnc12	-8	0	13	1
CCc1nc(-c2cccc(NC(=O)c3ccccc3F)c2)no1	6	36*	3	-2
COc1ccc(C2/C(=C(\O)c3ccccc3)C(=O)C(=O)N2c2cccc(C(F)(F)F)c2)cc1 (centres undefined)	.	10	33*	0
Cc1nnc(NC(=O)C2CCN(c3ccc(S(N)(=O)=O)cc3[N+](=O)[O-])CC2)o1	73*	66*	29	67*
CCOc1ccc(NC(=O)CSc2nnc(-c3ccccn3)n2Cc2ccco2)cc1	-33	-9	-38	-10
O=C(CN1C(=O)CSc2cccn2-c2ccccc21)NCc1ccc(Cl)cc1	40*	21	10	24
O=C(Nc1ccccc1)Nc1ccc2ncccc2c1	-20	7	-17	-6
Cc1c(CNCc2ccc(F)cc2)c(C(=O)O)c(C)n1-c1ccccc1	-8	-39	-137	-34
COc1cc(OC)c2c(C)c(CC(=O)N3CCN(c4ncccn4)CC3)c(=O)oc2c1	3	-2	-1	2
O=C(COc1cccc(Cl)c1)N1CCSc2ccccc21	25	39*	36*	22
COc1ccccc1NS(=O)(=O)c1ccc(NC(=O)Cc2ccc(Cl)cc2)cc1	45*	9	3	-3
O=C(Nc1cc(C(F)(F)F)cc(C(F)(F)F)c1)c1c(F)cccc1Cl	17	33*	33*	14
Cc1cc(C)n2nc(CNc3cccc(Cl)c3)nc2n1	11	73*	10	3
CC1Cc2ccccc2N1C(=O)Cn1c(=O)cc(O)c2ccccc21 (centres undefined)	-7	57*	2	-6
N#Cc1cccc(NC(=O)c2ccc(S(=O)(=O)N3CCOCC3)cc2)c1	11	6	9	7
CN(C)c1cccc(C(=O)Nc2cc(-c3cccnc3)no2)c1	51*	23	16	7
SMILES	USP17 block	USP28 block	USP30 inh	OTUD3 inh
Cc1ccc(S(=O)(=O)Nc2cccc(-c3nc4cccnc4s3)c2)cc1C	29	17	47*	9
COc1ccc(/C=C/C(=O)Nc2ccc(Cl)c(-c3nc4ncccc4o3)c2)cc1	0	9	12	-5
O=C(Nc1ccc2c(c1)OCO2)c1cncc(NS(=O)(=O)c2ccc3c(c2)OCCO3)c1	-41	-47	-282	-50
Cc1ccc(-n2c(=O)c3oc4ccccc4c3n(CC(=O)N3CCOCC3)c2=O)cc1	.	-18	-13	-17
COc1ccc2c(C)c(CC(=O)N3CC[C@@]4(O)CCCC[C@H]4C3)c(=O)oc2c1C	0	-2	-6	3
O=C(c1cnc2ccccc2n1)N1CCC(S(=O)(=O)c2ccc(-c3ccco3)cc2)CC1	44*	5	-13	-3
O=C(CN1C(=O)C(O)(c2ccccc2)c2ccccc21)Nc1ccccc1F (centres undefined)	-10	-5	0	11
Cc1cccc(CNC(=O)C2CCN(c3cnc(N4CCOCC4)nc3)CC2)c1	-14	-9	-19	-9
CC1Cc2ccccc2N1C(=O)Cn1c(CC(=O)N2CCCC2)nc2ccccc21 (centres undefined)	-16	-9	2	-1
Cc1nc2nc(CN(C(=O)C(C)C)c3ccccc3)nn2c(C)c1Cl	-3	0	0	-2
Cc1ccc(CNC(=O)Cn2c(=O)c3sccc3n(CC(=O)Nc3ccc4c(c3)OCCO4)c2=O)cc1	60*	.	.	-8
Cc1c(C)c2ccc(OCC(=O)NCc3ccncc3)c(C)c2oc1=O	46*	22	81*	3
CNC(=O)c1nc(C(=O)N2CCc3ccccc3C2)cs1	3	0	13	-1
CCOC(=O)c1cnc(Nc2ccccc2OC)c2ccccc12	8	-25	-93	-23
Cc1ccc(N(CC(=O)N2CCCc3ccccc32)S(=O)(=O)c2ccc3c(c2)OCCO3)cc1	7	13	32*	21
Cc1cc(NC(=O)C(=O)NCC2CCN(C(C)C)CC2)no1	10	2	33*	10
Cc1ccc2[nH]c3c(=O)n(CCc4ccc(O)cc4)cnc3c2c1	57*	43*	93*	5
Cc1nc(SCc2ccc(C(=O)O)cc2)nc2c1CCCC2	17	14	17	15
O=C(C1CC1)N1CCC2(CCN2Cc2ccc(F)cc2)C1 (centres undefined)	-5	-6	6	-4
CCn1cc(C(=O)N2CCCC2c2noc(C3CC3)n2)cn1 (centres undefined)	15	12	2	15
Cc1cccc(Cl)c1NC(=O)Nc1ccc(NC(=O)c2ccccc2O)cc1	53*	-22	-101	-24
COc1cccc(NC(=O)Nc2ccc(NC(C)=O)cc2)c1	22	51*	-3	-7
COc1ccccc1-c1cc(NC(C)=O)c2ncc(-c3ccc(S(C)(=O)=O)cc3)n2c1	39*	-7	-42	-16
CCOc1ccccc1NC(=Nc1nc(C)cc(C)n1)NC(=O)c1ccccc1	-9	-19	3	-3
CCN[C@H]1C[C@@H](c2ccccc2)OC2(CCN(Cc3cn(C)nc3C)CC2)C1	31*	9	14	13
CCc1cc2cc3c(cc2nc1SCC(=O)Nc1cccc(C(C)=O)c1)OCO3	63*	0	-1	-4
COc1ccc(NS(=O)(=O)c2cccc(NC(=O)CC(=O)c3ccc([N+](=O)[O-])cc3)c2)cc1	76*	.	.	0
CCOC(=O)c1ccc(NC(=O)c2ccc(S(=O)(=O)N3CCc4ccccc4C3)cc2)cc1	33*	9	50*	9

From PubChem BioAssay
